The source of these data is PubChem BioAssay.

The test system of experiment [1] is Wnt5a (protein binding on small-molecule microarray). The experiment is described as follows: small molecules binding Wnt5a protein – biophysical, small-molecule microarray, 635/667 nm fluorescence, primary screen (AID 1142).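 Note: fluorescence read at 667 nm with signal to noise per printed feature.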 Conditions: 635 nm fluorescence, higher = more signal.
Experiment [2] can be described thus: ATP-based viability of Huh7 replicon cells – cell-based, CellTiter-Glo luminescence, basal, 48 h, cytotoxicity control for HCV replication inhibitor project, primary screen (AID 1143).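 Note: Huh7 hepatoma cells carrying a hepatitis C replication reporter with no stimulus; test concentration not given here.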 Conditions: higher = more signal, called active from +8 up or from −8 down. For orientation: In antiviral work, replicon cells carry a viral genome segment that copies itself.
A short description of experiment [3]: Pseudomonas biofilm growth suppression – PAO1 strain, BacTiter-Glo luminescence, LB-PBS, primary screen (AID 1144). Conditions: P. aeruginosa PAO1 biofilm, 12 h, higher = more signal.
The nature of experiment [4]: basal CRE-LacZ reporter activity in PC12 – cell-based, unstimulated, primary screen (AID 1145). As to conditions: no forskolin, luminescence, 4.5 h, higher = more signal, called active from +8 up or from −8 down.
A short description of experiment [5]: forskolin-driven CRE-LacZ activity in PC12 – cell-based, CRE-LacZ reporter, forskolin-stimulated, primary screen (AID 1146).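 Note: PC12 cells with 6xCRE LacZ reporter stimulated by forskolin 10 µM; beta-galactosidase reporter signal reflecting CREB driven transcription.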 Conditions: luminescence, 4.5 h, higher = more signal, called active from +8 up or from −8 down.
Experiment [6] deals with Streptavidin (Streptomyces avidinii) (UniProt P22629). The experiment is described as follows: compounds binding control protein streptavidin – biophysical, small-molecule microarray, 635/667 nm fluorescence, artefact control for SMM compound annotation, primary screen (AID 1147).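 Note: signal reflects streptavidin binding to arrayed compounds as a control protein.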 As to conditions: higher = more signal.
Chain of Streptavidin (Streptomyces avidinii) (P22629 whole entry, looked up): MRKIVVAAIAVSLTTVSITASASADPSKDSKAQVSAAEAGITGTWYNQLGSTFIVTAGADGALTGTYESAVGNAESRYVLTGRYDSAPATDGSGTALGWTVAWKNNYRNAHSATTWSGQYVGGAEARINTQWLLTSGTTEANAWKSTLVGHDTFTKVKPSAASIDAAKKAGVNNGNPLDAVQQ
Experiment [7] is described as follows: probe aInhba binding on compound microarray – biochemical, small-molecule microarray, 635/667 nm fluorescence, primary screen (AID 1148).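 Note: score merges 667nm spot fluorescence with signal-to-noise for antibody binding to printed compounds.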 Conditions: higher = more signal.
Experiment [8] has as its target Torsin-1A (Homo sapiens) (UniProt O14656). The experiment is described as follows: TOR1A wild-type binding on microarray – cell lysate, small-molecule microarray, lysate, 635/667 nm, primary screen (AID 1149). Conditions: COS7 hTOR1A-WT lysate, 635 nm fluorescence, higher = more signal.
Experiment [9] shares this target. The experiment is described as follows: torsin A mutant lysate binding on microarrays – cell lysate, small-molecule microarray, COS7 lysate, 635/667 nm fluorescence, primary screen (AID 1150).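 Note: score pools 667 nm emission and signal to noise measuring lysate protein binding.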 As to conditions: COS7 hTOR1A mutant lysate, 635 nm fluorescence, higher = more signal.
Experiment [10] has as its system Sonic hedgehog protein (Shh). The experiment is described as follows: Sonic hedgehog microarray binding compounds – biochemical, small-molecule microarray, 635/667 nm fluorescence, primary screen (AID 1151).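 Note: Shh protein binding to compounds spotted on small-molecule microarray slides; score combines spot fluorescence intensity with signal-to-noise across triplicate slides.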 Conditions: 635 nm fluorescence, higher = more signal.

Activity calls are given as the source filed them. Unless noted, the rule behind the calls is not given here.

Chain of Torsin-1A (Homo sapiens) (O14656 whole entry, looked up): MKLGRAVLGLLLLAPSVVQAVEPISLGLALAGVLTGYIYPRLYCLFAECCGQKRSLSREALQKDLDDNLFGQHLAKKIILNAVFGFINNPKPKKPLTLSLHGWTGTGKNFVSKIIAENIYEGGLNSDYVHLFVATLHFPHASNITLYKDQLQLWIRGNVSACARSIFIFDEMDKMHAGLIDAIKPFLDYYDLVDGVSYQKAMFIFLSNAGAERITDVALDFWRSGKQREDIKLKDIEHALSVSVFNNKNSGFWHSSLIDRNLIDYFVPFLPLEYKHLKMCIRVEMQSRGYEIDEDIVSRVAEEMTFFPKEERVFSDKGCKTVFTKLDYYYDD

`O=C1O[C@H](c2ccccc2)[C@H](c2ccccc2)N2[C@H]1[C@@H](C(=O)NC[C@H](O)c1ccccc1)[C@]1(C(=O)Nc3ccccc31)[C@H]2c1ccc(OCCO)cc1`: the composite z-score in experiment [1] is 0.187; in experiment [6], 0.261; in experiment [7] it was -0.0044; with Torsin-1A (Homo sapiens) [8] it was 1.55; with Torsin-1A (Homo sapiens) [9], 0.492; in [10], 0.297. Besides, the z-score in experiment [2] is -2.93 (inactive); in experiment [3], -1.13 (inactive); in experiment [4] it was -0.0784 (inactive); in [5] it was -0.499 (inactive).

Turning to `CCOC(=O)C1=CCC(c2ccc(C)cc2)N(S(=O)(=O)c2ccc(C)cc2)C1` (stereo not given), the composite z-score is -0.273 in experiment [1]; 0.841 in experiment [6]; -0.0645 in experiment [7]; -0.0669 in the experiment with Torsin-1A (Homo sapiens) [8]; 0.121 with Torsin-1A (Homo sapiens) [9]; -0.396 in experiment [10]. For the same compound, the z-score was -3.23 (inactive) in [2], 0.271 (inactive) in experiment [3], -0.527 (inactive) in experiment [4] and -0.34 (inactive) in experiment [5].

`C=CCOC(=O)[C@H]1[C@@H]2C(=O)O[C@@H](c3ccccc3)[C@@H](c3ccccc3)N2[C@@H](c2ccc(OCCOC(=O)[C@H]3C[C@H]4C(=O)N[C@@H](CC(C)C)C(=O)N4[C@H]3c3ccc(O)cc3)cc2)[C@]12C(=O)Nc1ccc(I)cc12`: the composite z-score was 0.931 in [1]; 0.335 in [6]; -0.0695 in experiment [7]; 1.45 with Torsin-1A (Homo sapiens) [8]; 1.45 in the experiment with Torsin-1A (Homo sapiens) [9]; 2.31 in experiment [10]. In addition, the z-score in [2] was -0.289 (inactive); in [3] it was -0.829 (inactive); in [4], -0.122 (inactive); in experiment [5], 0.535 (inactive).

As to `CCCCCCC#C[Si](O[C@H](c1ccccc1)c1cn([C@H](CO)Cc2ccccc2)nn1)(C(C)C)C(C)C`, the composite z-score in [1] was -0.193; in experiment [6], -0.463; in [7], -0.128; with Torsin-1A (Homo sapiens) [8], -1.01; with Torsin-1A (Homo sapiens) [9] it was 0.211; in experiment [10], 0.537. The z-score was -0.866 (inactive) in experiment [2], -0.235 (inactive) in experiment [3], -0.215 (inactive) in [4] and -0.0183 (inactive) in experiment [5].

Consider `CN1C(=O)C2C=CC(C(O)C3CC=CCC3)N(NC(=O)OC(C)(C)C)C2C1=O` (stereo not given), for which the composite z-score in experiment [1] stood at 0.154; in experiment [6], 1.15; in experiment [7], 0.0301; in the experiment with Torsin-1A (Homo sapiens) [8], 0.665; with Torsin-1A (Homo sapiens) [9], 1.12; in experiment [10], 0.737. Moreover, the z-score in experiment [2] was 0.248 (inactive); in [3] it was 0.0321 (inactive); in experiment [4], 0.626 (inactive); in experiment [5], 0.257 (inactive).

As to `CCOC1=C2C(CN(S(=O)(=O)c3ccc(C)cc3)C2c2ccc(C)cc2)C2C(=O)N(c3ccccc3)C(=O)C2C1` (stereo not given), the composite z-score is -0.069 in experiment [1]; 0.963 in experiment [6]; 0.0906 in experiment [7]; -0.196 with Torsin-1A (Homo sapiens) [8]; 0.115 in the experiment with Torsin-1A (Homo sapiens) [9]; 0.364 in [10]. The z-score is -0.288 (inactive) in experiment [2], -0.382 (inactive) in experiment [3], -0.275 (inactive) in [4] and 0.804 (inactive) in experiment [5].

For `C#CCNC(=O)[C@H](Cc1ccccc1)NC(=O)CCC(=O)O`, the composite z-score in experiment [1] is -0.0994; in experiment [6], -0.869; in experiment [7] it was -0.146; with Torsin-1A (Homo sapiens) [8], 0.119; in the experiment with Torsin-1A (Homo sapiens) [9], 0.544; in experiment [10], -0.192. Moreover, the z-score in experiment [2] is 0.0187 (inactive); in experiment [3] it was 0.743 (inactive); in experiment [4], 0.656 (inactive); in experiment [5], 0.301 (inactive).

In the case of `O=C1O[C@H](c2ccccc2)[C@H](c2ccccc2)N2[C@H]1[C@@H](C(=O)Nc1nc3ccccc3s1)[C@]1(C(=O)Nc3ccc(C#CCCO)cc31)[C@H]2c1ccc(OCCO)cc1`, the composite z-score is 0.767 in experiment [1]; 1.1 in [6]; 0.532 in [7]; 1.15 in the experiment with Torsin-1A (Homo sapiens) [8]; 0.637 with Torsin-1A (Homo sapiens) [9]; 1.05 in experiment [10]. Moreover, the z-score was -0.218 (inactive) in [2], -0.0404 (inactive) in experiment [3], -0.471 (inactive) in experiment [4] and 0.806 (inactive) in experiment [5].

As for `C=CC[C@]1(C(=O)N2CCCCC2)N=C(c2ccc(OCCCO)cc2)O[C@H]1c1ccccc1`, the composite z-score in experiment [1] was 0.15; in experiment [6], 0.224; in [7], 0.573; in the experiment with Torsin-1A (Homo sapiens) [8] it was 0.29; with Torsin-1A (Homo sapiens) [9], 1.11; in experiment [10], -0.328. The z-score was -3.83 (inactive) in [2], 0.351 (inactive) in experiment [3], 2.73 (inactive) in experiment [4] and 0.0819 (inactive) in experiment [5].

Regarding `CC(=O)n1cc(C(O)C2C=CC3C(=O)N(C)C(=O)C3N2Nc2ccccc2)c2ccccc21` (stereo not given), the composite z-score in experiment [1] amounted to 0.19; in experiment [6] it was 1.13; in experiment [7] it was 0.246; in the experiment with Torsin-1A (Homo sapiens) [8] it was 0.383; with Torsin-1A (Homo sapiens) [9], 0.606; in experiment [10], 1.04. For the same compound, the z-score in experiment [2] was 1.08 (inactive); in experiment [3] it was -0.114 (inactive); in [4] it was 0.0569 (inactive); in experiment [5], -0.172 (inactive).

`CCOC(=O)[C@H]1C/C=C/C[C@H](C(=O)OCC)C(=O)O[C@H]2[C@@H](OC)O[C@H](CO)[C@@H](OC(=O)Nc3ccc(C#N)cc3)[C@@H]2OC1=O`: the composite z-score in experiment [1] is 0.121; in experiment [6], -0.576; in experiment [7], -0.128; with Torsin-1A (Homo sapiens) [8] it was 0.392; with Torsin-1A (Homo sapiens) [9], 1.08; in [10], 0.673. The z-score in [2] was -6.66 (inactive); in experiment [3], -2.89 (inactive); in experiment [4], -1.29 (inactive); in experiment [5], -1.66 (inactive).

For `CN(C)CCCCCCNC(=O)[C@@H]1C[C@@H]2C(=O)N[C@@H](CCCCN)C(=O)N2[C@@H]1c1cccc(OCCO)c1`, the composite z-score in [1] turned out to be 1.97; in experiment [6], 3.03; in [7], 1.57; in the experiment with Torsin-1A (Homo sapiens) [8], 3.29; with Torsin-1A (Homo sapiens) [9], 3.11; in experiment [10], 1.92. Besides, the z-score is -0.598 (inactive) in [2], -1.19 (inactive) in [3], -0.268 (inactive) in experiment [4] and -0.199 (inactive) in [5].

As for `CCCC[C@@H]1C[C@H]1[C@@H](NC(=O)c1ccco1)c1ccc(Cl)cc1`, the composite z-score is 0.202 in experiment [1]; 2.09 in [6]; 0.306 in [7]; 0.104 in the experiment with Torsin-1A (Homo sapiens) [8]; 0.481 with Torsin-1A (Homo sapiens) [9]; -0.292 in experiment [10]. For the same compound, the z-score was -2.63 (inactive) in experiment [2], 0.564 (inactive) in experiment [3], -0.561 (inactive) in experiment [4] and 0.473 (inactive) in experiment [5].

`O=C1C2C=CC(C(O)c3c(F)cccc3Cl)N(Nc3ccccc3)C2C(=O)N1c1ccccc1` (stereo not given): the composite z-score in [1] is 0.422; in [6], 1.1; in experiment [7], 0.153; with Torsin-1A (Homo sapiens) [8], 0.463; in the experiment with Torsin-1A (Homo sapiens) [9], 0.836; in [10] it was -0.104. In addition, the z-score was -0.165 (inactive) in experiment [2], -0.48 (inactive) in experiment [3], 0.0535 (inactive) in experiment [4] and -0.0349 (inactive) in experiment [5].
